Experimental data published in PubChem BioAssay AID493029 (Johns Hopkins Ion Channel Center, 2011).
The whole screen tested about 1,000 compounds, of which about 140 (14%) were called active. How the calls were made is not given here. The list is a sample of the results.

Experiment: thallium flux change in parental CHO cells, counter-screen for KCNQ2 inhibitor project (AID 493029);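 on activity change: 0% = vehicle negative controls with stimulus buffer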
Conditions: at 10 µM; active compounds read low

Compound	activity change
Cc1ccc(C2=Nc3c(ccc4ccccc34)C(c3ccncc3)=NN2)cc1	inactive
O=C(Nc1ccccc1Cl)/C(Cl)=C(\Cl)S(=O)c1ccccc1 (stereo unspecified)	inactive
CCc1ccc(-c2cc(C(=O)NCc3ccco3)c3ccccc3n2)s1	inactive
Cc1ccc(N2C(=O)C3C(c4ccccc4)(C2=O)C3(c2ccccc2)c2ccccc2)cc1 (stereo unspecified)	inactive
Cc1ccc(C(C)C)cc1OCC(=O)Nc1ccccc1N1CCCC1	inactive
COc1ccc(CN(C)C(C)C(=O)NC2CCCc3ccccc32)cc1 (stereo unspecified)	inactive
C=CCn1c(SCC(=O)/C(C#N)=C(\C)N)nc2sc(C)c(C)c2c1=O	inactive
CN(Cc1ccccc1F)C(=O)C(Cc1ccccc1)NC(=O)c1ccccc1 (stereo unspecified)	inactive
CSCc1cc(N(C)C)nc(SCc2ccc(Cl)cc2Cl)n1	inactive
Fc1ccc2[nH]c3c(N4CCSCC4)ncnc3c2c1	inactive
Cc1nc2ccccc2c(-c2ccccc2)c1C(=O)c1ccccc1	inactive
CC(C)[C@H](NC(=O)OCc1ccccc1)C(=O)OCc1ccccc1	inactive
CC(NC(=S)NNS(=O)(=O)c1ccc(C(C)(C)C)cc1)c1ccccc1 (stereo unspecified)	inactive
Cc1ccc(C(=O)c2c(NC(=O)c3ccccc3)sc(C)c2C)cc1	inactive
O=C(OCC(=O)N(CCc1ccccc1)Cc1ccccc1)c1ccccc1[N+](=O)[O-]	inactive
C=CS(=O)c1sc(Cl)c(N2CCOCC2)c1[N+](=O)[O-] (stereo unspecified)	-22.5% (active)

Compound	activity change
COc1cccc(COc2ccc(N(C)S(=O)(=O)c3ccccc3)cc2)c1	inactive
CCc1ccc2ncc(C(=O)c3ccccc3)c(N3CCOCC3)c2c1	inactive
O=C(Nc1ccc(Cl)c(Cl)c1)N1CC=C(c2ccccc2)CC1	inactive
CCOC(=O)C(C)Sc1nc2ccccc2c(=O)n1CC1CCCCC1 (stereo unspecified)	-21% (active)
COC(=O)C1=C(C)N(C(C)c2ccccc2)C(=O)/C1=C\c1ccco1 (stereo unspecified)	inactive
CC(C)C(NC(=O)OCc1ccccc1)C(=O)OCC(=O)N1C(C)CCCC1C (stereo unspecified)	inactive
Cc1ccccc1N1CCN(CC(=O)NCc2ccc(Cl)cc2)CC1	inactive
CCOC(=O)N1CCC(N(CCOC)C(=O)Nc2ccc(C)c(C)c2)CC1	-23.5% (active)
CC(C(=O)NCC1CCCCC1)N(C)Cc1cccc(Cl)c1 (stereo unspecified)	-35% (active)
Cc1ccccc1C(=O)Nc1ccccc1Sc1ccccc1	inactive
COc1ccc(Cl)cc1NC(=O)CN(C)Cc1ccc(OC)c(OC)c1	inactive
CC(C)N(C(=O)CSc1nc(COc2ccccc2)nc2ccccc12)C(C)C	-42.5% (active)
Cc1cccc(C(=O)OC(C)C(=O)NC2CCCc3ccccc32)c1O (stereo unspecified)	inactive
CCc1ccccc1NC(=O)/C(=C/c1ccccc1)c1ccccc1	inactive
CCc1ccc(-c2nn(-c3ccccc3)cc2CSC(=N)N)cc1	-31% (active)
